The results in this text go back to paper PMC7862700, “An all-to-all approach to the identification of sequence-specific readers for epigenetic DNA modifications on cytosine”.

What all share (experiment): DAPPL (digital affinity profiling via proximity ligation, sequencing); 10 mM Tris-HCl pH 7.5, 50 mM NaCl, 1 mM DTT, 4% glycerol, room temperature, 30 min; GST-TFs on glutathione beads, 16-mer random dsDNA library, 0.1% formaldehyde crosslink after washing; high values mean tight binding
For test [1], the target named is HSF1 (Homo sapiens, UniProt Q00613 1-529). Conditions: protein: recombinant; tags: N-terminal GST; chain copies: 3; dsDNA, one strand shown. The essentials:
(§1)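 Binding signal is given per hexamer as its read frequency for a factor divided by its frequency in the tag-only sample. GST-fused human transcription factors were expressed in yeast, captured on glutathione beads, barcoded with DNA and pooled with that sample, then incubated with 200 nmole of a 16-mer random double-stranded DNA library in Tris/NaCl/DTT/glycerol buffer for 30 min at room temperature. The pools were then washed, crosslinked, proximity-ligated, amplified by PCR and sequenced on an Illumina NextSeq500.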

The target of test [2] is CRX (Homo sapiens, UniProt O43186 1-299). Conditions: protein: recombinant; tags: N-terminal GST; dsDNA, one strand shown. The essentials: as §1
Chain of CRX (O43186 whole entry): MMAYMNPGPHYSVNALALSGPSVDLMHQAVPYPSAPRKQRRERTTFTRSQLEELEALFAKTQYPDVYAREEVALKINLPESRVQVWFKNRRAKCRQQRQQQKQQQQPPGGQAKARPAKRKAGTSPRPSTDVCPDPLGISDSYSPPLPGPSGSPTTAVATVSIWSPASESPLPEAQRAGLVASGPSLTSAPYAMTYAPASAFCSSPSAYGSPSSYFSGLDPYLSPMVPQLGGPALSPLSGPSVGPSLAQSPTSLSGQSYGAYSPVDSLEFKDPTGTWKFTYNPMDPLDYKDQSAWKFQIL
Test [3] concerns the target T1, SPDEF (Homo sapiens, UniProt O95238 1-335).
T1 sequence: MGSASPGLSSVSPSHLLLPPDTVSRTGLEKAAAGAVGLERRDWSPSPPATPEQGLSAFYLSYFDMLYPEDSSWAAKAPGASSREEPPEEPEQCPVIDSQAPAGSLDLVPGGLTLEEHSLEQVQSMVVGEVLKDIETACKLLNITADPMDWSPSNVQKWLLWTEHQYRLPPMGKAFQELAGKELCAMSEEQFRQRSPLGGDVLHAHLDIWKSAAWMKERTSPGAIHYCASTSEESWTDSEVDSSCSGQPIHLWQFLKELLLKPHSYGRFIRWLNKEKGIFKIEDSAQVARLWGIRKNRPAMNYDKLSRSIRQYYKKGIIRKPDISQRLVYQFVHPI
To be noted: protein: recombinant; tags: N-terminal GST; dsDNA, one strand shown. The essentials: as §1

Test [4] concerns the target T2, GABPA (Homo sapiens, UniProt Q06546 1-454).
T2 sequence: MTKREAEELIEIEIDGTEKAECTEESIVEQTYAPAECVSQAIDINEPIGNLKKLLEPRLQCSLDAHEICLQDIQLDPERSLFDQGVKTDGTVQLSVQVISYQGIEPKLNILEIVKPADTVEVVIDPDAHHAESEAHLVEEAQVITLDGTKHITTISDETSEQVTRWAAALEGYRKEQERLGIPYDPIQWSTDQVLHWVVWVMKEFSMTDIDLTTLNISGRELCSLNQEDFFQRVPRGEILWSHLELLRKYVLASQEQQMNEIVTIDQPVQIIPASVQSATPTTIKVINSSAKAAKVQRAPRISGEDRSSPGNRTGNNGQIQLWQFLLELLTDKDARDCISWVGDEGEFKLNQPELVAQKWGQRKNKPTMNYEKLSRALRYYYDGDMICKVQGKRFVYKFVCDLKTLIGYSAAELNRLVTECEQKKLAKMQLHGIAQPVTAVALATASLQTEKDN
Conditions: protein: recombinant; tags: N-terminal GST; dsDNA, one strand shown. Put shortly: as §1

Test [5] has as its target ELF1 (Homo sapiens, UniProt P32519 1-619). Conditions: protein: recombinant; tags: N-terminal GST; dsDNA, one strand shown. Put shortly:
as §1

The target of test [6] is T3, EHF (Homo sapiens, UniProt Q9NZC4 1-300).
T3 sequence: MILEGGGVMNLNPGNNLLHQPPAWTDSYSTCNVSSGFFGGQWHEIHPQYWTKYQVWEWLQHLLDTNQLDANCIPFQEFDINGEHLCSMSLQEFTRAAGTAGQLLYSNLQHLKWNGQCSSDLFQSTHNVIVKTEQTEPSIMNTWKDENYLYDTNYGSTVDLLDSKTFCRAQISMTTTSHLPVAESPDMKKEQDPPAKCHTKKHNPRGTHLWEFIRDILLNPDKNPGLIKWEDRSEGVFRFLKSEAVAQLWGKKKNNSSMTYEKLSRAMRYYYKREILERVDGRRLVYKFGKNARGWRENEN
To be noted: protein: recombinant; tags: N-terminal GST; dsDNA, one strand shown. The essentials: as §1

Test [7] has as its target T4, SPIC (Homo sapiens, UniProt Q8N5J4 1-248).
T4 sequence: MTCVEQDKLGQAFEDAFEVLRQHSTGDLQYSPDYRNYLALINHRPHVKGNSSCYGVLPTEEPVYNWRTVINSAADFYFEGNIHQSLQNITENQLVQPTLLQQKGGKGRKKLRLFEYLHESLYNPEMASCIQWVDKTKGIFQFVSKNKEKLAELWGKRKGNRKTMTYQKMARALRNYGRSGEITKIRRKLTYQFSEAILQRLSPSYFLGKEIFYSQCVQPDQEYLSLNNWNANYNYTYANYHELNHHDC
Conditions: protein: recombinant; tags: N-terminal GST; dsDNA, one strand shown. The essentials:
as §1

In test [8] the target is T5, ETV3 (Homo sapiens, UniProt P41162-2 1-143).
T5 sequence: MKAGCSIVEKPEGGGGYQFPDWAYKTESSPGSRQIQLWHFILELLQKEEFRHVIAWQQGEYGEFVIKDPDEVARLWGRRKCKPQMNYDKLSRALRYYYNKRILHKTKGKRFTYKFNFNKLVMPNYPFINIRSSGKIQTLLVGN
Conditions: protein: recombinant; tags: N-terminal GST; dsDNA, one strand shown. The essentials:
as §1

Test [9] addresses T6, ETV7 (Homo sapiens, UniProt Q9Y603 1-341).
T6 sequence: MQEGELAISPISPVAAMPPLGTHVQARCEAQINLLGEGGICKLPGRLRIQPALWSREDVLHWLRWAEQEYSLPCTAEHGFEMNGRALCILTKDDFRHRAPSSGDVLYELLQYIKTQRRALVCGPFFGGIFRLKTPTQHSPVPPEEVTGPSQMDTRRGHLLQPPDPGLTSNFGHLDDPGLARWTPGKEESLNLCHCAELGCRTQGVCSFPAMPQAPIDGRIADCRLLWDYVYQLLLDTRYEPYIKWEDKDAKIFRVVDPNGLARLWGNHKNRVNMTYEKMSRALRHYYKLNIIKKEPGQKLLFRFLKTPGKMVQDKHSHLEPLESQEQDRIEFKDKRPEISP
To be noted: protein: recombinant; tags: N-terminal GST; dsDNA, one strand shown. Put shortly:
as §1

The target of test [10] is T7, ELK4 (Homo sapiens, UniProt P28324-2 1-405).
T7 sequence: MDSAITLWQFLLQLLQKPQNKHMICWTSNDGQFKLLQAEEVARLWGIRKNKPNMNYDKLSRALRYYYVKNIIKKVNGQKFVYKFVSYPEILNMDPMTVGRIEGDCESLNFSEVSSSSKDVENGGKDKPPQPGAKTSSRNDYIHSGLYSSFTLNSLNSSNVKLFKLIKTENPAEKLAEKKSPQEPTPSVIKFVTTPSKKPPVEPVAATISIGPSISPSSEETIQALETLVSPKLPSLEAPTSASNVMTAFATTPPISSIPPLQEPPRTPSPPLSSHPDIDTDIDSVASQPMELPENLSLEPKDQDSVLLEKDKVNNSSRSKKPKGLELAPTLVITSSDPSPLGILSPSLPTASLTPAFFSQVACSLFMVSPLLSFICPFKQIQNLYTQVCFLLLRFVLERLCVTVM
Conditions: protein: recombinant; tags: N-terminal GST; dsDNA, one strand shown. Put shortly: as §1

Test [11] concerns the target T8, ERG (Homo sapiens, UniProt P11308 1-479).
T8 sequence: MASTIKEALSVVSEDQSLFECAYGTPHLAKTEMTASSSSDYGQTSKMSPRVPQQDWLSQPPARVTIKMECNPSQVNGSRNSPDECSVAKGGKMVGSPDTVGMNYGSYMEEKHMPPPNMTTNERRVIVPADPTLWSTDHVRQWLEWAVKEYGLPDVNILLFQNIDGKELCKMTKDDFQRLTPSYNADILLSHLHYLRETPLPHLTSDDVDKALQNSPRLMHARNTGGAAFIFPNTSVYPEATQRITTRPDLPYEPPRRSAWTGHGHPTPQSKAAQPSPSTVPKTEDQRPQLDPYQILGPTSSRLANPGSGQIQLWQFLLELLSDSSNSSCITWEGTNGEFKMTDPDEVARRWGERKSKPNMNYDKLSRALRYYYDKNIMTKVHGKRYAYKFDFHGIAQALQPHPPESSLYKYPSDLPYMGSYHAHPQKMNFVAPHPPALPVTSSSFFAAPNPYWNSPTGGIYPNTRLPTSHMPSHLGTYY
Conditions: protein: recombinant; tags: N-terminal GST; dsDNA, one strand shown. The essentials:
as §1

Test [12] addresses ELF4 (Homo sapiens, UniProt Q99607 1-663). Conditions: protein: recombinant; tags: N-terminal GST; dsDNA, one strand shown. The essentials: as §1
Test [13] concerns the target T9, ETV2 (Homo sapiens, UniProt O00321 1-342).
T9 sequence: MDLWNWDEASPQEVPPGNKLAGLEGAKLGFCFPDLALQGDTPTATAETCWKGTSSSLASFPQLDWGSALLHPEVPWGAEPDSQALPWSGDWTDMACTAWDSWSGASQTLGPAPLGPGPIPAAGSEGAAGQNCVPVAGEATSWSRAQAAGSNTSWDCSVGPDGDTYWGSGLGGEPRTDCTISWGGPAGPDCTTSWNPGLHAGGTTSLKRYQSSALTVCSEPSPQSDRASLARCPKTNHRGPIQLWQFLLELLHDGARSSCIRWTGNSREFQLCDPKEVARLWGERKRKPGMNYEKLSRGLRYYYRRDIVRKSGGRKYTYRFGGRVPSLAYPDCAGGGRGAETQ
To be noted: protein: recombinant; tags: N-terminal GST; dsDNA, one strand shown. Put shortly: as §1

Test [14] has as its target ETV1 (Homo sapiens, UniProt P50549 1-477). To be noted: protein: recombinant; tags: N-terminal GST; dsDNA, one strand shown. The essentials:
as §1

Test [15] deals with T10, ETV3L (Homo sapiens, UniProt Q6ZN32 1-361).
T10 sequence: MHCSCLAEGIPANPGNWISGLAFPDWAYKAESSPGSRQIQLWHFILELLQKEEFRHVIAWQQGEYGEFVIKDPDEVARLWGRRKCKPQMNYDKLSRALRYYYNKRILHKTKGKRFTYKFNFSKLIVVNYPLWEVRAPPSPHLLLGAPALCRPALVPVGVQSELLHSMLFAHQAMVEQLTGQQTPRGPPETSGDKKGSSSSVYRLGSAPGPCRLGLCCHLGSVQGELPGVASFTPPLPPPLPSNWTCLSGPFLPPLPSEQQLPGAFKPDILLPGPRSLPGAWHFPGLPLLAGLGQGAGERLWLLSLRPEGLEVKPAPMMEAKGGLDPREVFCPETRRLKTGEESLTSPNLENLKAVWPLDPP
To be noted: protein: recombinant; tags: N-terminal GST; dsDNA, one strand shown. Put shortly:
as §1

Chain of HSF1 (Q00613 whole entry, the tested form may be a part): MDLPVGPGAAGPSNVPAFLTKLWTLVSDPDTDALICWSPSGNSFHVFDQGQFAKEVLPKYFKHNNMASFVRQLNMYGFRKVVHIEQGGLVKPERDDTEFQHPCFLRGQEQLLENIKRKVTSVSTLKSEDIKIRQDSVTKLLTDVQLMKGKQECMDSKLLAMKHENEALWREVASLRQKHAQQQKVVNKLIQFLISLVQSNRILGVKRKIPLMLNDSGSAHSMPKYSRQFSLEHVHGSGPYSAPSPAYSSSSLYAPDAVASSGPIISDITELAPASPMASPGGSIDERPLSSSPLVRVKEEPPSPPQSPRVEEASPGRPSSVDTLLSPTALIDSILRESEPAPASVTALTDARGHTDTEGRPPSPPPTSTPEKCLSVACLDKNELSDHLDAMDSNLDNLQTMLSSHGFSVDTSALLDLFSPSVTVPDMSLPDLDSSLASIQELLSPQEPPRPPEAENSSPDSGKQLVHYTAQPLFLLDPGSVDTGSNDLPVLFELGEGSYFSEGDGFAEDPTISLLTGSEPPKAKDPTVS
Chain of ELF1 (P32519 whole entry): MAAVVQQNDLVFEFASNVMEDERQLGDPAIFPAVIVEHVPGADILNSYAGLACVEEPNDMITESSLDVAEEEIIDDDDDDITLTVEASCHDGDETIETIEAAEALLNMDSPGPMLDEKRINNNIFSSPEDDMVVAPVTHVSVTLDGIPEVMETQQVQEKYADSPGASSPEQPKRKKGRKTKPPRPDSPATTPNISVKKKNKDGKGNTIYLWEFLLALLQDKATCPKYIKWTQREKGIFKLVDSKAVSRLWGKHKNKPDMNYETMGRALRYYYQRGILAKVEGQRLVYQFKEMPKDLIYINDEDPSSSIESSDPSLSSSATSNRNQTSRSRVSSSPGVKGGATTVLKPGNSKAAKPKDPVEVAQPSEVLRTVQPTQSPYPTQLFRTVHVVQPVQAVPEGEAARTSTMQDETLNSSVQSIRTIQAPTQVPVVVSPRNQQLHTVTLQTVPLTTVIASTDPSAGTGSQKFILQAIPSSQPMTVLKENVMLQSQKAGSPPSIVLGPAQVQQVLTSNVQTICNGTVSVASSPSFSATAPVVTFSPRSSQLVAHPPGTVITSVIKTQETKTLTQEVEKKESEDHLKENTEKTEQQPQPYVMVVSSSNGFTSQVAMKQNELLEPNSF
Chain of ELF4 (Q99607 whole entry): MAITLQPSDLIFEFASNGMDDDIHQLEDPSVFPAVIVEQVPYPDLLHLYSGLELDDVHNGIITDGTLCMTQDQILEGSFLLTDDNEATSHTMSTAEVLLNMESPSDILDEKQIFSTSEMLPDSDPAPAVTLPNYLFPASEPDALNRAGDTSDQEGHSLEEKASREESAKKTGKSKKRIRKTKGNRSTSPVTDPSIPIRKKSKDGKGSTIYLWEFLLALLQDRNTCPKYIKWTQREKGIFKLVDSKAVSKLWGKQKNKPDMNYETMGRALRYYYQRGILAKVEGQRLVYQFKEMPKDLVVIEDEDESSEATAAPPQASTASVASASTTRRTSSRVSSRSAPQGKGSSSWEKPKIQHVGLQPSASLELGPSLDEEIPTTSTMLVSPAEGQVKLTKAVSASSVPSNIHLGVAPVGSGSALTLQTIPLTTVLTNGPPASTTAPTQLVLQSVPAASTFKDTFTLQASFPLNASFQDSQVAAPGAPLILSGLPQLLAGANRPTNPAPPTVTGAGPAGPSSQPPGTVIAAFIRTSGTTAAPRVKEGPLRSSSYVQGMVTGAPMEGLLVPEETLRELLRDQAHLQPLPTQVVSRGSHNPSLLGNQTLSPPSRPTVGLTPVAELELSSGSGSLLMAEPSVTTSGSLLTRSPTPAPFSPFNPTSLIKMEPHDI
Chain of ETV1 (P50549 whole entry): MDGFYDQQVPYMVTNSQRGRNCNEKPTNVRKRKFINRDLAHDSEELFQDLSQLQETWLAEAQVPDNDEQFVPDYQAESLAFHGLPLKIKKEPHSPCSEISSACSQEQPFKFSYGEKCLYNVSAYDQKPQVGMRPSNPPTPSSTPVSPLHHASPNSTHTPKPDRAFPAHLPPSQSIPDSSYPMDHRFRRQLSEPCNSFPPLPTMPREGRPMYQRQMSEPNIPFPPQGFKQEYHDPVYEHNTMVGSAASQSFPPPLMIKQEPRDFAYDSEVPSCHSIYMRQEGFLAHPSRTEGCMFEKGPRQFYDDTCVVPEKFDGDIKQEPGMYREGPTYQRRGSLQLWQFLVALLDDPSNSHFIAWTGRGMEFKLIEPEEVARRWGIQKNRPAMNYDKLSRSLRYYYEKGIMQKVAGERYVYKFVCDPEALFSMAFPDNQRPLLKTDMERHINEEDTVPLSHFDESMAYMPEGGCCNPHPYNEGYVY

As to AGGATC, the binding signal in test [1] is 1.08 fold enrichment (6-mer frequency, TF over GST control); in test [2], 1.2 fold enrichment (6-mer frequency, TF over GST control); in test [3], 1.2 fold enrichment (6-mer frequency, TF over GST control).

On to CTAGAC, for which the binding signal in test [4] is 1.01 fold enrichment (6-mer frequency, TF over GST control); in [5], 1.09 fold enrichment (6-mer frequency, TF over GST control); in test [6] it was 1.01 fold enrichment (6-mer frequency, TF over GST control); in test [1], 1.59 fold enrichment (6-mer frequency, TF over GST control); in [2], 1 fold enrichment (6-mer frequency, TF over GST control).

With GCGAAG, the binding signal in test [6] was 1 fold enrichment (6-mer frequency, TF over GST control); in [1], 1.15 fold enrichment (6-mer frequency, TF over GST control).

As for GCGCGT, in test [7], the binding signal was 1 fold enrichment (6-mer frequency, TF over GST control).

Turning to TTCGGG, the binding signal in test [1] is 1.58 fold enrichment (6-mer frequency, TF over GST control); in test [2], 1 fold enrichment (6-mer frequency, TF over GST control); in [8], 1.03 fold enrichment (6-mer frequency, TF over GST control).

Regarding GATTAG, the binding signal was 2.22 fold enrichment (6-mer frequency, TF over GST control) in [1] and 3.62 fold enrichment (6-mer frequency, TF over GST control) in [2].

Take CAATCG: in test [7], the binding signal was 1.03 fold enrichment (6-mer frequency, TF over GST control).

With TCCAGA, the binding signal is 3.36 fold enrichment (6-mer frequency, TF over GST control) in test [1] and 1.5 fold enrichment (6-mer frequency, TF over GST control) in [2].

Regarding GAAGAT, the binding signal in test [1] was 1.24 fold enrichment (6-mer frequency, TF over GST control); in test [2], 1.12 fold enrichment (6-mer frequency, TF over GST control); in test [9], 1 fold enrichment (6-mer frequency, TF over GST control).

In the case of CTGGGG, the binding signal in [7] is 1 fold enrichment (6-mer frequency, TF over GST control).

As for GGCACC, the binding signal in test [7] is 1.03 fold enrichment (6-mer frequency, TF over GST control).

As for ACGCCA, in test [7], the binding signal is 1 fold enrichment (6-mer frequency, TF over GST control).

Regarding AGGGCC, the binding signal in [7] was 1.02 fold enrichment (6-mer frequency, TF over GST control); in [10], 1.1 fold enrichment (6-mer frequency, TF over GST control).

Turning to CCTAGG, the binding signal in test [4] is 1.04 fold enrichment (6-mer frequency, TF over GST control); in [11], 1 fold enrichment (6-mer frequency, TF over GST control); in test [5], 1.07 fold enrichment (6-mer frequency, TF over GST control); in test [7], 1.1 fold enrichment (6-mer frequency, TF over GST control); in test [12] it was 1.07 fold enrichment (6-mer frequency, TF over GST control); in test [10], 1.04 fold enrichment (6-mer frequency, TF over GST control). The binding signal was 1.03 fold enrichment (6-mer frequency, TF over GST control) in [13]; 1.02 fold enrichment (6-mer frequency, TF over GST control) in test [14]; 1.03 fold enrichment (6-mer frequency, TF over GST control) in [15]; 1.02 fold enrichment (6-mer frequency, TF over GST control) in test [3]; 1.1 fold enrichment (6-mer frequency, TF over GST control) in [8].
